A short description of assay [1]: NCI Yeast Anticancer Drug Screen. Data for the rad50 strain (AID 155).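 Further: 0% = growth of vehicle-only cultures of the same strain.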 The settings on record: S. cerevisiae rad50 strain growth inhibition, stronger effect = higher value; at 50.0 µM unless noted. The essentials:
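Genetically altered yeast (DNA repair pathway); compound treatment; growth inhibition vs vehicle ctrl.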

Assay [2] in a line: NCI Yeast Anticancer Drug Screen. Data for the mec2-1 strain (AID 157). The settings on record: S. cerevisiae mec2-1 strain, stronger effect = higher value; at 50.0 µM unless noted. The method, boiled down:
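Mutant yeast (mec2-1) grown with compound; growth inhibition relative to vehicle control reported.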

The nature of assay [3]: NCI Yeast Anticancer Drug Screen. Data for the sgs1 mgt1 strain (AID 161).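 Further: 0% = growth of cultures given vehicle only.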 The settings on record: S. cerevisiae sgs1 mgt1 strain, stronger effect = higher value; at 50.0 µM unless noted. The method, boiled down: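 This yeast growth screen uses a strain with defined DNA-repair lesions; compound-treated growth is compared with vehicle-treated growth.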
A short description of assay [4]: NCI Yeast Anticancer Drug Screen. Data for the cln2 rad14 strain (AID 165).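 Further: 0% = growth equal to vehicle treated cultures.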 The settings on record: S. cerevisiae cln2 rad14 strain, stronger effect = higher value; at 50.0 µM unless noted. The method, boiled down:
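Readout is yeast growth inhibition versus vehicle-treated controls, using a strain with cln2 and rad14 alterations exposed to compound.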

Assay [5] is described as follows: NCI Yeast Anticancer Drug Screen. Data for the bub3 strain (AID 167). The settings on record: S. cerevisiae bub3 mutant strain, stronger effect = higher value; at 50.0 µM unless noted. The method, boiled down: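 Yeast carrying a defined mutation is treated with each compound, and growth is compared with that of vehicle-exposed cells to give inhibition.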
The nature of assay [6]: NCI Yeast Anticancer Drug Screen. Data for the mlh1 rad18 strain (AID 175). The settings on record: S. cerevisiae mlh1 rad18 strain growth inhibition, stronger effect = higher value; at 50.0 µM unless noted. The essentials:
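Genetically defined yeast (DNA repair-deficient) exposed to compounds; growth inhibition determined relative to vehicle.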

The structures appear in SMILES notation. Values joined by “and” are separate entries in the source; they are usually repeats but may differ in a detail not shown here. Equal values may be shown once. About 79,000 compounds went through this panel and 15% of them were active in at least one assay; those are over-represented in the sample as a whole. Values without a mark were called inactive. Active and inactive are the calls of the source. No stated cut-off is given here; in the data, active means growth inhibition above about 70%; inactive means the rest.

For the compound `COC1OC(COC(=O)c2ccc([N+](=O)[O-])cc2)C2SC12` (stereo not given), the growth inhibition in assay [1] was 9.5%; in assay [2] it was -9.1%; in assay [3] it was 1.8%; in assay [4] it was -27.6%; in assay [5], 6.7%; in assay [6] it was 2.65%.

Regarding `CC(=O)OC[C@@]12C[C@H]3C(=O)C(C)(C)C[C@H]3[C@]1(C)[C@@H](OC(C)=O)[C@]1(O)[C@H]([C@@H](OC(=O)c3ccccc3)[C@@H](C)[C@H]1OC(C)=O)[C@H]2OC(C)=O`, the growth inhibition was -13.6% in assay [1]; -26.9% in assay [2]; 3.25% in assay [3]; -3.25% in assay [4]; 10.8% in assay [5]; -3.15% in assay [6].

Turning to `FC(F)(F)c1cc(NC(=S)SCc2ccc3c(c2)OCO3)ccc1Cl`, the growth inhibition in assay [1] was 73.5% (active); in assay [2], 63.9%; in assay [3], 73.3% (active); in assay [4] it was 38.5%; in assay [5], 59.2%; in assay [6], 84% (active).

Turning to `O=Cc1ccccc1OCCOc1ccccc1C=O`, the growth inhibition in assay [1] was 8.7%; in assay [2], 1.35%; in assay [3], 10.2%; in assay [4], -24%; in assay [5] it was 9.4%; in assay [6], 19.1%.

On to `Nc1ncnc2c1ncn2C1OC(COP(=O)(O)O)C(O)C1O` (stereo not given), for which the growth inhibition is -9.65% and -9.3% in assay [1]; 1.65% and -12.6% in assay [2]; 15.6% and -9.1% in assay [3]; 2.95% and 9.25% in assay [4]; 0.85% and -17.9% in assay [5]; -9% and -13.2% in assay [6].

As to `Cc1c2c(c(O)c3sccc13)C(C)(C)OC2=O`, the growth inhibition in assay [1] was -3.75%; in assay [2], -1.8%; in assay [3] it was -9.6%; in assay [4], -59%; in assay [5], -26.4%; in assay [6], -3.1%.

Regarding `C/C(=N\NC(N)=O)c1ccc(Br)c2ccccc12`, the growth inhibition was -19.1% in assay [1]; 12.9% in assay [2]; -3.35% in assay [3]; 4.05% in assay [4]; 1.05% in assay [5]; -1.2% in assay [6].

For the compound `c1ccc(-c2cn(-c3ccccc3)nn2)cc1`, the growth inhibition was -1% in assay [1]; -4.5% in assay [2]; -13.7% in assay [3]; -22.9% in assay [4]; -28.8% in assay [5]; 0.6% in assay [6].

Regarding `CC(=O)[CH-]C(=O)c1ccccc1.CC(=O)[CH-]C(=O)c1ccccc1.CC1(C)OCC(C2OC3OC(C)(C)OC3C2[O-])O1.CC1(C)OCC(C2OC3OC(C)(C)OC3C2[O-])O1.[Ti+4]` (stereo not given), the growth inhibition in assay [1] is 29.9%; in assay [2], 5.65%; in assay [3] it was 14.8%; in assay [4], 14.9%; in assay [5], 27.9%; in assay [6] it was 20.2%.

On to `CC(O)C(O)C(O)C(O)c1nc2ccccc2[nH]1` (stereo not given), for which the growth inhibition in assay [1] is -18.4%; in assay [2] it was -3.35%; in assay [3] it was -20.6%; in assay [4], -37%; in assay [5] it was 4.35%; in assay [6] it was 9.9%.

Regarding `CCCCC/C(C=O)=C\c1ccccc1`, the growth inhibition was 38.5% in assay [1]; 15.8% in assay [2]; 39.5% in assay [3]; -12.2% in assay [4]; 18% in assay [5]; 38% in assay [6].

For the compound `Cc1ccc(O)c(Cl)c1C`, the growth inhibition in assay [1] was 6.4%; in assay [2], -28.1%; in assay [3], -6.7%; in assay [4], 7.4%; in assay [5], -26.3%; in assay [6], 5.1%.

Consider `C=C1C[C@@H](O)C[C@@]2(C)C[C@@H]3OC(=O)C(=C)[C@@H]3C[C@H]12`, for which the growth inhibition is -5.9% in assay [1]; -3% in assay [2]; 16.2% in assay [3]; 14.2% in assay [4]; -16.6% in assay [5]; 19.9% in assay [6].

On to `CCOC(=O)/C(=C\c1ccccc1)c1ccccc1`, for which the growth inhibition was 7.15% in assay [1]; 5.5% in assay [2]; 9.65% in assay [3]; 7.85% in assay [4]; 27.1% in assay [5]; -6.8% in assay [6].

`CC1CC(Nc2ccc(Br)cc2)N(C(=O)c2ccc(Br)cc2)O1` (stereo not given): the growth inhibition in assay [1] was -25.9%; in assay [2], -1.2%; in assay [3], 25.5%; in assay [4] it was 5.65%; in assay [5], -35%; in assay [6] it was -2.8%.

Consider `CCOC(=O)Nc1ccc(F)cc1C`, for which the growth inhibition was 14.8% in assay [1]; 5.3% in assay [2]; -7.55% in assay [3]; -4% in assay [4]; 7.3% in assay [5]; -1% in assay [6].

As for `O=C1C(O)=C(O)C(Br)=C/C1=C(/c1ccccc1S(=O)(=O)O)c1cc(Br)c(O)c(O)c1O`, the growth inhibition in assay [1] is 9.65%; in assay [2], 6.9%; in assay [3] it was 15.5%; in assay [4], 1.8%; in assay [5] it was -0.2%; in assay [6], 18.4%.

As for `CC1=C(N2CCOCC2)C(N2CCOCC2)C(C)C1=O` (stereo not given), the growth inhibition was 16.8% in assay [1]; -5.25% in assay [2]; -4.8% in assay [3]; 13.7% in assay [4]; 9.1% in assay [5]; 3% in assay [6].

Regarding `CN(Cc1cnc2nc(N)nc(N)c2n1)c1ccc(C(=O)NC(CCC(=O)OCc2c(Cl)cccc2Cl)C(=O)OCc2c(Cl)cccc2Cl)cc1` (stereo not given), the growth inhibition in assay [1] is 17.1%; in assay [2], 9.2%; in assay [3] it was 28.5%; in assay [4], 36.2%; in assay [5] it was 22.1%; in assay [6] it was 24.5%.

As to `CCCCCCCCCCCCCCCCCCc1ccc(O)cc1O`, the growth inhibition is -2.05% in assay [1]; -2.05% in assay [2]; -15.9% in assay [3]; 12.6% in assay [4]; 1.75% in assay [5]; -5.2% in assay [6].

Values taken from PubChem BioAssay (NCI).
